This is a sample that favours compounds with a hit; in the whole collection about 12% have one here.
Shiga inhibitor: A qHTS for Small Molecule Inhibitors of Shiga Toxin; Vero cells, Shiga toxin protein synthesis inhibition reporter; inhibition, % at 38.7 µM; actives 9.2% (n = 290,000); AID 2315, 2010; in the data active = inhibition mostly above about 28%, no sharp cut-off; inactive = mostly below about 43%; note: 0% is about no effect
SARS PLP yeast: qHTS of Yeast-based Assay for SARS-CoV PLP; S. cerevisiae expressing SARS-CoV PLpro, growth rescue; Potency, µM (titrated, usually from 32.9 µM), for the others: top-dose activity, positive = growth rescue, actives largely listed as activators; actives 0.19% (n = 330,000); AID 485353, 2010; note: potency is the fitted concentration of half-maximal effect; 0% is about no effect; nearly all actives have a fitted effect of over 55% in size
CHX counter: Cycloheximide Counterscreen for Small Molecule Inhibitors of Shiga Toxin. actives 12% (n = 300,000). cell reporter, cycloheximide protein synthesis inhibition counterscreen. AID 2314, 2010. max response, %; in the data active = max response mostly above about 13%, no sharp cut-off; inactive = mostly below about 14%; note: read at 38.3 µM for the half of the compounds with a filed dose; 0% is about no effect
NS1 function inh: qHTS Assay for Inhibitors of Influenza NS1 Protein Function; Potency, µM (series often up to 46.1 µM), for inactives: top-dose activity, positive = more growth; actives 0.4% (n = 270,000); AID 2326, 2010; note: potency is the fitted concentration of half-maximal effect; actives are rising curves; nearly all actives have a fitted effect of over 50% in size
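Compounds were scored for reversing the slow growth caused by influenza A NS1 in S. cerevisiae, measured by optical density at 600 nm. Assay medium contained 2% galactose at pH 6.0; NS1-free yeast of the same strain were the positive control.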
Active calls of the source: *. Unless noted, calls come from the whole dose curve.

How did O=[N+]([O-])c1ccc(C(O)CSC(=S)N2CCCCC2)cc1 (stereo not drawn) do in these assays?
Shiga inhibitor: 83*; SARS PLP yeast: -2%; CHX counter: 46*; NS1 function inh: 3%

Results for COc1cc(OC)cc(C(=O)Nc2ccc(S(=O)(=O)N3CCOCC3)cc2)c1 ?
Shiga inhibitor: -4; SARS PLP yeast: 16%; CHX counter: -6; NS1 function inh: -6%

What do the screens show for `CCCCCCN(C(=O)CCCCCN1C(=O)NC(c2ccc(-c3ccccc3)cc2)C(C(=O)OCc2ccccc2)=C1C)C(C(=O)NCCCC)c1ccc(O)c(C(=O)OC)c1` (stereo not drawn)?
Shiga inhibitor: -1; SARS PLP yeast: 1%; CHX counter: -1; NS1 function inh: inconclusive

How did COc1ccc(S(=O)(=O)N2CCCC2C(=O)Nc2nc3c(s2)CCCC3)cc1 (stereo not drawn) do in these assays?
Shiga inhibitor: -5; SARS PLP yeast: -3%; CHX counter: -1; NS1 function inh: 3%

How did O=C(Nc1nnc(SCc2ccc(F)cc2)s1)c1ccc2ncsc2c1 do in these assays?
Shiga inhibitor: active; SARS PLP yeast: 0%; CHX counter: 65*; NS1 function inh: 15%

How did O=C1CCCN2N=C(SCC(=O)Nc3ccc(F)cc3F)SC2=N1 do in these assays?
Shiga inhibitor: -6; SARS PLP yeast: 0%; CHX counter: 2; NS1 function inh: -11%

Results for N#CCN1CCCC(C(N)=O)C1 (stereo not drawn) ?
Shiga inhibitor: 7; SARS PLP yeast: -1%; CHX counter: -3

How did COc1cccc(C(=O)NC2CCCC2)c1 do in these assays?
Shiga inhibitor: 43; SARS PLP yeast: 0%; CHX counter: 7; NS1 function inh: 5%

What do the screens show for `CCOc1ccc(-c2cc(CCCC(=O)NCc3cccnc3)no2)cc1`?
Shiga inhibitor: 65*; SARS PLP yeast: -13%; CHX counter: 51*; NS1 function inh: -40%

What do the screens show for `O=C1CC(c2ccc(F)cc2)C(n2cncn2)C(O)=C1C1NCCc2ccccc21` (stereo not drawn)?
Shiga inhibitor: -14; SARS PLP yeast: -1%; CHX counter: -1

What do the screens show for `CCCNc1nc(C)nc2c1cnn2CCc1ccccc1`?
Shiga inhibitor: 48; SARS PLP yeast: -9%; CHX counter: 19*; NS1 function inh: -83%

Results for Cc1ccc(S(=O)(=O)C2(C(=O)Nc3ccc4c(c3)OCO4)CC2)cc1 ?
Shiga inhibitor: 13; SARS PLP yeast: 0%; CHX counter: -2; NS1 function inh: inconclusive

Results for Cc1cc(C)c2sc(N)nc2c1 ?
Shiga inhibitor: 8; SARS PLP yeast: -2%; CHX counter: -4

Results for COc1ccc(C(=O)N2CCCC(CCC(=O)NCc3ccc(F)c(F)c3)C2)o1 (stereo not drawn) ?
Shiga inhibitor: 94*; SARS PLP yeast: -1%; CHX counter: 26*; NS1 function inh: 1%

Results for CS(=O)(=O)N(Cc1nnc(-c2cccs2)o1)c1ccc(Cl)cc1F ?
Shiga inhibitor: 8; SARS PLP yeast: -2%; CHX counter: 10; NS1 function inh: -11%

How did N=C1/C(=C\c2ccc(OC(=O)c3ccccc3)cc2)C(=O)N=C2SC(N3CCOCC3)=NN12 do in these assays?
Shiga inhibitor: 11; SARS PLP yeast: -1%; CHX counter: 15*; NS1 function inh: -24%

Results for Nc1nc(-c2ccc(Cl)cc2)nn1C(=O)c1cccnc1 ?
Shiga inhibitor: 31*; SARS PLP yeast: -2%; CHX counter: 25*; NS1 function inh: -14%

What do the screens show for `CCOC(=O)c1ccc(NC(=S)N2CCN(Cc3ccccc3)CC2)cc1`?
Shiga inhibitor: -3; SARS PLP yeast: 7%; CHX counter: 1; NS1 function inh: -3%

What do the screens show for `O=C(Nc1nc(-c2cccs2)c(-c2ccccc2)s1)c1ccco1`?
Shiga inhibitor: 31; SARS PLP yeast: -6%; CHX counter: 18*; NS1 function inh: inconclusive

What do the screens show for `COc1ccccc1C(=O)Nc1sc2c(c1C(N)=O)CCCC2`?
Shiga inhibitor: 44; SARS PLP yeast: -12%; CHX counter: 12; NS1 function inh: 1%

Results for COc1ccc(-c2noc3c2-c2nc(-c4cccc(C)c4)sc2CC3)cc1 ?
Shiga inhibitor: -3; SARS PLP yeast: 3%; CHX counter: -1; NS1 function inh: 6%

How did O=C(COC(=O)c1cccc([N+](=O)[O-])c1)Nc1ncc(Br)s1 do in these assays?
SARS PLP yeast: -5%

Results for COc1ccccc1CN1CC(C(=O)NCCSc2nnnn2C)CCC1=O (stereo not drawn) ?
Shiga inhibitor: -3; SARS PLP yeast: -2%; CHX counter: -5; NS1 function inh: 10%

What do the screens show for `COc1ccc(S(=O)(=O)N2CCOCC2)cc1N=Nc1sc(N)nc1-c1ccccc1`?
Shiga inhibitor: -9; SARS PLP yeast: -1%; CHX counter: -1; NS1 function inh: 3%

How did O=C(CC1SC(=O)N(c2ccccc2)C1=O)Nc1ccc(Br)cc1 (stereo not drawn) do in these assays?
Shiga inhibitor: 51*; SARS PLP yeast: -5%; CHX counter: 24*; NS1 function inh: 6%

How did CC(=O)Nc1ccc(NC(=O)C(C)Sc2nnc(-c3ccc4c(c3)OCO4)o2)cc1 (stereo not drawn) do in these assays?
SARS PLP yeast: 0%

What do the screens show for `Cc1c(C(=O)NC2CCOC2)oc2c(F)cccc12` (stereo not drawn)?
Shiga inhibitor: 114*; SARS PLP yeast: -1%; CHX counter: 71*; NS1 function inh: -4%

What do the screens show for `Cc1ccc2occ(/C=C/C(=O)c3ccccc3O)c(=O)c2c1`?
Shiga inhibitor: 7; SARS PLP yeast: 1%; CHX counter: 17; NS1 function inh: -10%

What do the screens show for `CCOc1ccc(/C=N/Nc2ccccn2)cc1`?
Shiga inhibitor: 70*; SARS PLP yeast: -6%; CHX counter: 34*

How did O=C(NNC(=O)c1ccc(Cl)c(Cl)c1)c1cccnc1 do in these assays?
Shiga inhibitor: -14; SARS PLP yeast: -2%; CHX counter: 1; NS1 function inh: -7%

What do the screens show for `CSc1ccc(/C=N/Nc2nc(C)cc(C)n2)cc1`?
Shiga inhibitor: 33*; SARS PLP yeast: 24%; CHX counter: 42*

How did c1ccc(CCCN2CCN(c3ccccc3)CC2)cc1 do in these assays?
Shiga inhibitor: -5; SARS PLP yeast: -6%; CHX counter: 3; NS1 function inh: 3%

Results for CC(C)(C)c1cc(C(F)(F)F)n2ncc(-c3ccccc3)c2n1 ?
Shiga inhibitor: 9; SARS PLP yeast: 1%; CHX counter: 9

Results for COc1ccc(S(=O)(=O)N(C)C2(C)CCS(=O)(=O)C2)cc1OC (stereo not drawn) ?
SARS PLP yeast: -3%

How did COc1ccc(C(=O)Nc2cccc(/C=C(\CCC(=O)O)c3nc4ccccc4s3)c2)cc1 do in these assays?
Shiga inhibitor: 59*; SARS PLP yeast: 0%; CHX counter: 17*; NS1 function inh: 8%

What do the screens show for `O=C(c1cc(F)ccc1F)C1CCCN(C(=O)c2ccc3nccnc3c2)C1` (stereo not drawn)?
Shiga inhibitor: 31*; SARS PLP yeast: -1%; CHX counter: 22*; NS1 function inh: -20%

What do the screens show for `O=C(Nc1ccc2c(c1)OCO2)c1ccccc1`?
Shiga inhibitor: 87*; SARS PLP yeast: -6%; CHX counter: 53*; NS1 function inh: 7%

Results for O=C(Nc1nnc(S(=O)(=O)N2CCCCCC2)s1)c1ccccc1F ?
Shiga inhibitor: 18; SARS PLP yeast: -6%; CHX counter: 11*; NS1 function inh: -68%

Results for COc1cc(C)ccc1OCCOCCOc1ccccc1Br ?
Shiga inhibitor: 27; SARS PLP yeast: -5%; CHX counter: -3; NS1 function inh: -63%

Screening data (PubChem BioAssay)
